The supplement of paper PMC9262897, “Low-cost anti-mycobacterial drug discovery using engineered E. coli” (Nature Communications, 2022)
Structures can show the parent of a compound that is named as a salt. ± gives the standard deviation of the averaged measurements.

Test system: E. coli TESEC Alr+ wild-type control
Assay: growth (OD600 after 10 h); higher = more growth (less inhibition)
Conditions: compound 0.1 mM; raw OD600 reference: median of DMSO wells 0.49, cell-free background 0.052
Method: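 TESEC Mtb Alr E. coli (ΔaraC ΔtolC ΔentC Δalr ΔdadX, arabinose-inducible Mtb Alr) or the Alr+ wild-type control strain, grown in defined M9-fructose medium without D-alanine in 96-well plates with Prestwick library compounds at 0.1 mM and 1% DMSO. Low Alr induction is 0.1 µM arabinose and high induction is 10 mM arabinose.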

| SMILES | growth |
| --- | --- |
| N=c1nc(N2CCCCC2)cc(N)n1O [Minoxidil] | 0.45 ± 0.038 |
| CC(=O)NC[C@H]1CN(c2ccc(N3CCOCC3)c(F)c2)C(=O)O1 [Linezolid] | 0.0669 ± 0.00098 |
| CC(O)(P(=O)(O)O)P(=O)(O)O [Etidronic acid, disodium salt] | 0.578 ± 0.046 |
| COc1ccc2cc([C@@H](C)C(=O)O)ccc2c1 [(R) -Naproxen sodium salt] | 0.448 ± 0.03 |
| NC1CCN(c2nc3c(cc2F)c(=O)c(C(=O)O)cn3-c2ccc(F)cc2F)C1 (stereo not drawn) [Tosufloxacin hydrochloride] | 0.0604 ± 0.0041 |
| O=C(NCCNCC(O)COc1ccc(O)cc1)N1CCOCC1 (stereo not drawn) [Xamoterol hemifumarate] | 0.631 ± 0.0095 |
| Cc1cc2cc3c(C)cc(=O)oc3c(C)c2o1 [Trioxsalen] | 0.438 ± 0.0099 |
| CCCCC(=O)O[C@H]1CC[C@H]2[C@@H]3CCc4cc(O)ccc4[C@H]3CC[C@]12C [Estradiol Valerate] | 0.48 ± 0.071 |
| CCCc1ncc(C[n+]2ccccc2C)c(N)n1 [Amprolium hydrochloride] | 0.497 ± 0.041 |
| COC1=C(OC)C(=O)C(CCCCCCCCCCO)=C(C)C1=O [Idebenone] | 0.0491 ± 0.0001 |
| CC(N/C(=N\C#N)Nc1ccncc1)C(C)(C)C (stereo not drawn) [Pinacidil] | 0.446 ± 0.031 |
| C[C@H]1C[C@H]2[C@@H]3CCC4=CC(=O)C=C[C@]4(C)[C@@]3(F)[C@@H](O)C[C@]2(C)[C@@]1(O)C(=O)CO [Betamethasone] | 0.552 ± 0.02 |
| Fc1ccc(C(c2ccc(F)cc2)N2CCN(C/C=C/c3ccccc3)CC2)cc1 [Flunarizine dihydrochloride] | 0.234 ± 0.0076 |
